ALOX15B inhib: qHTS Assay for Inhibitors of 15-hLO-2 (15-human lipoxygenase 2); 110,000 tested, 0.56% active; Polyunsaturated fatty acid lipoxygenase ALOX15B (Homo sapiens), O15296; purified 15hLO-2, xylenol orange hydroperoxide absorbance; AID 881, 2007; Potency, µM (highest dose often 57.1 µM), for inactives: top-dose activity change, negative = inhibition, actives largely listed as inhibitors; also: nearly all actives have a fitted effect of over 60% in size
Target sequence (O15296 whole entry, looked up): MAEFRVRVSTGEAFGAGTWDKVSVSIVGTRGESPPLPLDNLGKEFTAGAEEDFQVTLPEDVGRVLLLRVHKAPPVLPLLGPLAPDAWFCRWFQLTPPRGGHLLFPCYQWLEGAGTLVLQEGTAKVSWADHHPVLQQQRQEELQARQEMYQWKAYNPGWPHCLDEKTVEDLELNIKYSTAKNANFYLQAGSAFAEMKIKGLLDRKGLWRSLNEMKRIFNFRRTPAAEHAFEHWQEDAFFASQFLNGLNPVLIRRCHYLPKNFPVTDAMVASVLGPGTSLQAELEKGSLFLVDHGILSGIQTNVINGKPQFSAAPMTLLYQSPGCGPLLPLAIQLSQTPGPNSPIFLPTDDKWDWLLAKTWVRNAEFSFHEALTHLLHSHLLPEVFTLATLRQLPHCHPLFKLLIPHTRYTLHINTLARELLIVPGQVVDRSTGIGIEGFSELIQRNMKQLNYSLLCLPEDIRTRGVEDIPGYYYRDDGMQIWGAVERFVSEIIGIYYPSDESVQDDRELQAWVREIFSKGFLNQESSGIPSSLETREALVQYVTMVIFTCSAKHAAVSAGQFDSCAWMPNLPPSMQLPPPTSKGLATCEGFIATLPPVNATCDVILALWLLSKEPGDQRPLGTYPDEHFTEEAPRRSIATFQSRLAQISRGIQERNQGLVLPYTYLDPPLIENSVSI
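Screening format was qHTS against 50 nM purified 15hLO-2 in Hepes pH 7.5 with detergent. Activity follows hydroperoxide formation from 45 uM arachidonic acid, measured as 573:405 nm absorbance ratio of the ferric-xylenol orange complex.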
15-hLO inh: qHTS Assay for Inhibitors of 15-hLO (15-human lipoxygenase); Polyunsaturated fatty acid lipoxygenase ALOX15 (Homo sapiens), P16050; purified 15hLO-1, xylenol orange hydroperoxide absorbance; Potency, µM (series often up to 57.1 µM), inactives show top-dose activity change, negative = inhibition, most hits filed as inhibitors; 74,000 tested, 1.4% active; AID 887, 2007; also: nearly all actives have a fitted effect of over 55% in size
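Compounds were preincubated 15 min at room temperature with 40 nM purified human enzyme (25 mM Hepes pH 7.5, 0.01% Triton X-100); 50 uM arachidonic acid reacted 6 min. Fe-xylenol orange detection, 30 min, absorbance ratio 573/405 nm.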
Numbers without * were called inactive; ? = inconclusive; . = no result given; ! = a repeat was not active; [ ] = another dose, or the depositor's remark. Only a selection was taken, and hits are over-represented in it overall. Calls follow the shape of the dose curve; as a rule, active = well fitted inhibition curve with a large enough effect; inconclusive = small, poorly fitted or top-dose-only effect; inactive = no such curve, though single readings can be large or run the other way. % is scaled to controls: 0 for no effect and ±100 for the full control effect; potency is read from the fitted curve at half-maximal effect.

SMILES | ALOX15B inhib | 15-hLO inh
O=C(c1cc2nc(-c3ccco3)cc(C(F)(F)F)n2n1)N1CCCCCC1 | -4% | ?
Cc1cc2cc(CNC(=O)c3cccs3)ccc2n1C | . | 16µM*
CCN(CC)CCCn1c(-c2ccccc2)nc2c(NCc3ccccc3)nc(C)nc21 | 55% | 2%
CCOC(=O)Nc1nc(-c2ccccc2)c(C)s1 | 1%[11.4 µM] | -11%[11.4 µM]
O=[N+]([O-])c1cccc(/C=N\NC2=CS(=O)(=O)C=C2)c1 | -6%[11.4 µM] | -6%[11.4 µM]
COC(=O)C1=C(C)N(Cc2ccccc2)C2=C(C(C)=O)C[C@@](O)(C(=O)OC)C(=O)N2C1c1ccccc1 (some centres not stated) | . | -1%[11.4 µM]
COc1ccc(-n2nc3cc(C)c(N)c(Br)c3n2)cc1 | 10µM* | 16µM*
Cc1nc(N2CCOCC2)c2nc(-c3ccccc3)n(CCCN(C)C)c2n1 | 9% | 2%
CC(C)c1cc(Nc2cccc(O)c2)cc(C(C)C)c1O | 13µM* | 10µM*
CCOC(=O)c1cccc(NC(=O)CSc2nnc(CNc3ccc(C)cc3)n2CC)c1 | 23% | 13µM*
CC(=O)[C@]1(O)CC[C@@H]2[C@H]3C[C@@H](C)C4=CC(=O)CC[C@@]4(C)[C@H]3[C@@H](O)C[C@]21C | -3%[11.4 µM] | -12%[11.4 µM]
O=C1c2ccccc2C(=O)c2c1ccc(O)c2O | ? | 10µM*
COC(=O)c1ccc2c(c1O)C(=O)c1ccccc1C2=O | -28% | .
O=[N+]([O-])c1ccc(NNC(=S)Nc2ccccc2)cc1 | 4µM* | .
O=C(O)C(c1ccccc1)N1CCCC1 (configuration not stated) | . | 0%
COc1ccc(OC)c(N=c2ssnc2Cl)c1 | 25µM* | .
Cc1ccc(-c2ccc(CCC(=O)O)n2NC(=O)c2cccs2)cc1 | -16% | -18%
C=CCSC[C@@H]1Nc2cc(Cl)c(S(N)(=O)=O)cc2S(=O)(=O)N1 | 0%[25.6 µM] | 5%[25.6 µM]
COc1ccc(Cl)cc1-c1ccc(C(=O)O)o1 | 3%[0.0915 µM] | .
Cc1c(C(=O)O)nc(/C=C\C(=O)O)[nH]c1=O | -2%[11.4 µM] | 8%[11.4 µM]
Cc1ccc(C)c(NS(=O)(=O)c2cc(C(=O)O)ccc2Cl)c1 | . | -5%
CC(=O)Oc1cc(-c2coc3cc(OC(C)=O)c(OC(C)=O)c(OC(C)=O)c3c2=O)cc(OC(C)=O)c1OC(C)=O | 36% | 16µM*
C[N+](C)(C)/N=C\c1ccc(O)c(O)c1 | -2%[11.4 µM] | -5%[11.4 µM]
O=c1cc(-c2ccc(O)cc2)oc2cc(O)cc(O)c12 | -7% | 5µM*!
CCC1=C/C(=C/N(C)c2ccccc2)C(=O)S1 | -25% | 25µM*
SMILES | ALOX15B inhib | 15-hLO inh
O=C(O)CSSCC(=O)O | 1%[11.4 µM] | 11%[11.4 µM]
C[C@]1(C(=O)NCC2CC2)C=C[C@@H](Cc2ccccc2)N1C(=O)c1ccccc1 | -6% | -1%
c1ccc2sc(N3CCOCC3)nc2c1 | 6% | .
N#Cc1c(-c2ccco2)c2c([nH]c1=S)CCCC2 | -29% | 16µM*
O=C1C2C3C=CC(CO)(O3)C2C(=O)N1c1ccc(-c2ccccc2)cc1 (configuration not stated) | 0.4µM* | -11%
COc1ccc(-c2c(N)nnc3c2[nH]c2ccccc23)cc1OC | 23% | .
Cc1ccc2[nH]c(C)cc(=O)c2c1 | -10%[0.0915 µM] | .
CN(Cc1ccco1)c1nc(-c2ccoc2)nc2ccccc12 | -21% | 13µM*
CCOC(=O)C1=C(C)NC(=O)NC1c1ccc(OCC(=O)OC)c(OC)c1 (configuration not stated) | -2% | 11%
COC(=O)c1ccc2c(c1)C(C)(C)C(/C=C/c1ccc(OC)c(OC)c1OC)=[N+]2C | 13µM* | .
COc1cc(OC)cc(-c2sc3ccccc3c(=O)c2I)c1 | -15%[0.0915 µM] | .
O=C(c1cc(-c2ccc(O)cc2)on1)N1CCc2ccccc2C1 | -16% | 16µM*
N[C@H](Cc1cccc(-c2ccccc2CP(=O)(O)O)c1)C(=O)O | 7% | 18%
O=C(OCC1OC(OC(=O)c2cc(O)c(O)c(OC(=O)c3cc(O)c(O)c(O)c3)c2)[C@@H](OC(=O)c2cc(O)c(O)c(OC(=O)c3cc(O)c(O)c(O)c3)c2)C(OC(=O)c2cc(O)c(O)c(OC(=O)c3cc(O)c(O)c(O)c3)c2)C1OC(=O)c1cc(O)c(O)c(OC(=O)c2cc(O)c(O)c(O)c2)c1)c1cc(O)c(O)c(OC(=O)c2cc(O)c(O)c(O)c2)c1 (some centres not stated) | 1.6µM* | 0.5µM*
COc1ccc2[nH]cc(CCNc3ccnc(-c4ccc5c(c4)OCO5)n3)c2c1 | 2% | ?
OCCN(C=NC1=NN(c2cccc(C(F)(F)F)c2)CC1)CCO | 25µM* | .
O=C(c1ccncc1)N1CCC2(CC1)CN(c1ccccn1)C2 | -2% | ?
Clc1ccccc1-c1nccc(NCc2cccs2)n1 | 14% | -1%
O=C1c2ccccc2NC(c2ccc(Cl)cc2Cl)N1O (configuration not stated) | ? | 16µM*
CC(C)=C[C@H]1[C@@H](COC(=O)c2cc3c(cc2Cl)OCO3)C1(C)C | 2%[11.4 µM] | -8%[11.4 µM]
CNc1cc(-c2ccccc2CN(C)C)ncn1 | -2% | 15%
CCC(c1nnnn1Cc1ccco1)N(Cc1ccccc1OC)Cc1cc2cc(C)ccc2[nH]c1=O (configuration not stated) | -6% | -28%
Cc1ccc([N+](=O)[O-])cc1S(=O)(=O)N(C)C | 12% | 25µM*!
O=S(=O)(Nc1cccnc1)c1cccc2cccnc12 | . | -9%
Cc1ccc(/C=C2\SC(=S)N(CCCC(=O)Nc3ccccn3)C2=O)cc1 | 21% | .
CCOc1cccc(CN2CCN(c3cccc(C(F)(F)F)c3)CC2)c1O | 0% | -26%
O=c1cc(-c2ccccc2O)oc2cc(O)cc(O)c12 | -23% | -8%[25.6 µM]
Oc1cc(O)c2c(c1)O[C@@H](c1ccc(O)c(O)c1)[C@H](O[C@@]1(c3cc(O)c(O)c(O)c3)Oc3cc(O)cc(O)c3[C@H](O)[C@@H]1O)C2 | ? | 1µM*
CCCc1cc(COC)c(C#N)c(=O)[nH]1 | -3%[11.4 µM] | 9%[11.4 µM]
C[C@@H]1C=CCC(=O)OC[C@H](C)C(=O)OC[C@H]2O[C@H]1C=C[C@H]2O | . | 1%[11.4 µM]
